# Measurements from PubChem BioAssay AID2314 (National Center for Advancing Translational Sciences (NCATS), 2010).
# The campaign covered roughly 300,000 compounds. About 37,000 (12%) were called active. No stated cut-off is given here; in the data, active means max response mostly above about 13% (no sharp cut-off); inactive means mostly below about 14%. Shown is part of a subset that was picked to be rich in actives.
# Experiment: Cycloheximide Counterscreen for Small Molecule Inhibitors of Shiga Toxin; further: read at 38.3 µM for the half of the compounds with a filed dose; 0% is about no effect
# Details: cell reporter, cycloheximide protein synthesis inhibition counterscreen; active compounds read high
row,SMILES,max response
1,Cc1ccc(-c2csc(N3CCN(c4cc5c(cc4Cl)nc(-c4ccncc4)n5CCOCCO)CC3)n2)cc1,-1.79% (inactive)
2,CCn1c2ccccc2c2cc(NC(=O)COC(=O)c3ccccc3Br)ccc21,1.49% (inactive)
3,Cc1ccc2cc(C)c(N3CCC(C)CC3)nc2c1,23.2% (active)
4,Cc1ccc(S(=O)(=O)N(C)C)cc1NC(=O)/C=C/c1cccs1,-3.65% (inactive)
5,O=C(O)CCn1c(O)c(C=C2N=c3ccccc3=N2)sc1=S,-1.81% (inactive)
6,CCCc1cc(=O)oc2c(C)c(OCC(=O)Nc3ccccn3)ccc12,32.5% (active)
7,O=C(Nc1ccn(Cc2ccccc2)n1)c1cccc(F)c1,39% (active)
8,CC1(C)CC(=O)C(C2c3ccccc3S(=O)(=O)c3ccccc32)C(=O)C1,7.14% (inactive)
9,O=C(Cc1csc(Nc2nc(=S)[nH]c3ccccc23)n1)NCCCN1CCN(c2cccc(Cl)c2)CC1,1.69% (inactive)
10,O=C(N/N=C/c1ccc([N+](=O)[O-])cc1)c1c[nH]c2ccccc12,26.3% (active)
11,CCCC(C(=O)NCc1ccco1)N(C(=O)CNS(=O)(=O)c1ccccc1)C1CCCC1 (centres undefined),2.82% (inactive)
12,Cc1ccc(NC(=O)COc2ccc(/C=N\NC(=O)c3cccnc3)cc2)cc1C,12.4% (inactive)
13,CCOc1c(Cl)cc(/C=N/O)cc1OC,5.27% (inactive)
14,CC(C)Oc1ccc(CC(=O)NNC(=S)Nc2ccc(Br)cc2)cc1,-3.17% (inactive)
15,Cc1ccc(NC(=O)C2CCCN2C(=O)OCc2ccccc2)cc1C (centres undefined),7.92% (inactive)
16,CCOC(=O)Cc1csc(NC(=O)C(C)(C)C)n1,26.6% (active)
17,O=C(Nc1ccccc1)Nc1nc2ccccc2s1,37.9% (active)
18,CN(C)CCCN(C(=O)COc1ccccc1)c1nc2c(Cl)cccc2s1,-4.5% (inactive)
19,CCCc1nc(SCC(=O)N2CCCC2)c2c(=O)n(C)c(=O)n(C)c2n1,-1.08% (inactive)
20,Cc1cc(C)nc(-n2nc(C)cc2NC(=O)c2ccc(F)cc2F)n1,-3.69% (inactive)
21,Cn1nc(-c2ccccc2)c(-c2nc(-c3ccc(Cl)cc3)no2)c1Cl,7.15% (inactive)
22,O=C(NC(=S)Nc1ccc2oc(=O)ccc2c1)c1ccc(-c2cccc(Cl)c2Cl)o1,6.87% (inactive)
23,CCOc1ccc(C(CCc2ccccc2)NC(=O)c2ccc(OC)c(OC)c2)cc1OCC (centres undefined),7.29% (inactive)
24,O=C(/C=C/Nc1ccc(S(=O)(=O)Nc2cnc3ccccc3n2)cc1)c1cccnc1,19.6% (active)

row,SMILES,max response
1,CCC1CCc2c(sc(NC(C)=O)c2C#N)C1 (centres undefined),14.2% (active)
2,COc1ccc(/C=N/NC(=O)c2cccc(C(F)(F)F)c2)cc1,6.57% (inactive)
3,Cc1ccc(NC(=O)C(=O)NCc2ccc(/C=N/NC(=O)c3c(C)nc4cc(C)ccn34)o2)cc1,6.74% (inactive)
4,CCOc1ccccc1NC(=O)Cn1ncc2ccc([N+](=O)[O-])cc21,8.74% (inactive)
5,CC(C)CCNC(=O)C(C)N(C(=O)Cn1nnc(-c2ccc(F)cc2)n1)C1CCCC1 (centres undefined),-1.9% (inactive)
6,CCC(C(=O)OCC(=O)Nc1ccc(C(=O)Nc2ccc(OC)cc2)cc1)c1ccccc1 (centres undefined),11.5% (inactive)
7,CC(C)n1c(=S)[nH]c2cc(C(F)(F)F)ccc21,12.9% (inactive)
8,COc1cccc(C(=O)N/N=C(\C)c2cccc(NC(=O)c3ccc(F)cc3)c2)c1OC,27.3% (active)
9,O=C(Cn1c(-c2cscn2)nc2ccccc21)Nc1ccc(Cl)cc1,-2.37% (inactive)
10,Cc1ccc(C(=O)N/C(=C/c2cccs2)C(=O)NCC2CCCO2)cc1 (centres undefined),-3.91% (inactive)
11,COc1ccc(C2=NS(=O)(=O)N(C)C(C(=O)N3CCCCC3)=C2)cc1,0.248% (inactive)
12,CCOC(=O)COc1nc(C)cc(C(F)(F)F)c1C#N,-3.74% (inactive)
13,CCOC(=O)C1(Cc2cccc(OC)c2)CCN(C(C)CC(C)(C)O)CC1 (centres undefined),-3.86% (inactive)
14,COc1cccc(NCCC(=O)c2cccc([N+](=O)[O-])c2)c1,34.7% (active)
15,CC(=O)Oc1ccccc1C(=O)Nc1ncc([N+](=O)[O-])s1,29.9% (active)
16,CCCCNC(=S)NNC(=O)c1cc(C)on1,-1.9% (inactive)
17,COc1ccccc1N(CC(=O)Nc1ccccc1C(=O)N1CCCC1)S(C)(=O)=O,-4.06% (inactive)
18,COc1ccccc1/C=C/C1=NC(=C\N(C)C)/C(=O)O1,10.1% (active)
19,Cc1cc2c(cc1C)N(C(=O)CN1C(=O)c3ccccc3C1=O)C(C)(C)c1ssc(=S)c1-2,-0.934% (inactive)
20,Cc1nnc(OCC(=O)NCCC2=CCCCC2)c2ccccc12,-1.88% (inactive)
21,COc1cc(/C=N/NC(=O)c2ccccc2)ccc1OS(=O)(=O)c1ccccc1,10% (inactive)
22,CCOc1ccc(NC(=O)c2ccc(CSc3nnnn3C)cc2)cc1,20.2% (active)
23,Cc1nc(-c2ccccc2)sc1-c1nnc(C2CC2)o1,38.7% (active)
24,CC(=O)c1cccc(NC(=O)C2COc3ccccc3O2)c1 (centres undefined),23.2% (active)

row,SMILES,max response
1,CCOCCc1nn2c(=O)cc(CSCC(=O)Nc3cccc(C)c3C)nc2s1,-4.2% (inactive)
2,CCCSc1nc2sc3c(c2c(=O)n1-c1ccc(OC)cc1)CCN(C)C3,0.929% (inactive)
3,CCN1CCN(c2ccc(NC(=O)c3cnccn3)cc2)CC1,26% (active)
4,COc1ccccc1-n1cnc2cc(C(=O)NCC3CCCO3)ccc21 (centres undefined),-2.15% (inactive)
5,CCOC(=O)C1CCCN(C(=O)COc2ccc(N(C)S(=O)(=O)c3ccc(C)cc3)cc2)C1 (centres undefined),-3.78% (inactive)
6,O=C(COC(=O)CCc1nc2ccccc2c(=O)[nH]1)Nc1ccc(N2CCOCC2)cc1,2.13% (inactive)
7,CC(=O)c1ccc(OCC(O)CN2CCN(S(=O)(=O)c3cccc(Br)c3)CC2)cc1 (centres undefined),-0.615% (inactive)
8,CCSc1nnc(SCC(=O)NNC(=O)c2ccccc2F)s1,6.26% (inactive)
9,CC(C)N(Cc1nc(-c2ccc3c(c2)OCO3)no1)CC1CCC(=O)N1 (centres undefined),1.08% (inactive)
10,Cc1cc(=O)oc2c3c(cc(OCC(=O)NCCC(=O)N[C@@H](C)C(=O)O)c12)OC(C)(C)CC3,-1.18% (inactive)
11,COc1ccccc1-c1sc2ccccc2c1-c1ccc(C(C)=O)cc1,25.3% (active)
12,CC(C(=O)NC1CCS(=O)(=O)C1)N1C(=O)/C(=C/c2ccc(Cl)cc2)SC1=S (centres undefined),16.6% (inactive)
13,Cc1ccc2[nH]c3c(=O)n(CC(=O)NCCc4ccc(Cl)cc4)ncc3c2c1,4.22% (inactive)
14,O=C(COc1ccc(Cl)cc1)NCCSc1ccccc1,-2.45% (inactive)
15,Clc1ccccc1-c1cc(COc2ccc3ccccc3c2)no1,6.98% (inactive)
16,CCc1ccc(NC(=O)CN2CCC(C(=O)c3ccc(OC)cc3)CC2)cc1,-4.07% (inactive)
17,O=C(/C=C/c1ccccc1[N+](=O)[O-])OC1CCCCC1=O (centres undefined),-0.626% (inactive)
18,COc1ccc(-n2c(C)nc3c(cnn3-c3ccccc3)c2=O)cc1,-2.87% (inactive)
19,CCc1ccc(-c2cc3c(=O)n(CC(=O)NCCCN4CCN(Cc5ccccc5)CC4)nc(C)n3n2)cc1,-1.84% (inactive)
20,COC(=O)c1ccccc1NC(=O)Cc1ccccc1OC,-2.67% (inactive)
21,CCNC(=O)N1CCCC(C(=O)c2ccc(-c3ccccc3)cc2)C1 (centres undefined),35% (active)
22,O=S(=O)(NC1CCCCC1N1CCC(O)CC1)c1ccc(Cl)cc1 (centres undefined),-0.643% (inactive)
23,O=C(NCc1ccccc1)C(=O)NCC1OCCN1S(=O)(=O)c1ccc(Br)cc1 (centres undefined),9.31% (inactive)
24,O=C(c1ccccc1F)N1CCN(S(=O)(=O)c2ccc(Br)cc2)CC1,-10.6% (inactive)

row,SMILES,max response
1,COC(=O)c1c(C)[nH]c(C(=O)NCCc2ccc(S(N)(=O)=O)cc2)c1C,-10.2% (inactive)
2,CN(C)Cc1c(C#N)c2ccccc2n1C,-3.13% (inactive)
3,CCOc1ccc(C(C)=O)cc1CSc1nnc(-c2ccncc2)n1CCOC,-6.17% (inactive)
4,COc1ccc(C(CNC(=O)c2ccc(S(=O)(=O)Nc3ccccc3F)cc2)N(C)C)cc1 (centres undefined),-6% (inactive)
5,O=C(COCc1cc(-c2ccc3c(c2)OCO3)on1)N1CCN(c2cccc(Cl)c2)CC1,-2.82% (inactive)
6,COc1ccc(CCn2c(NN=C3CCCC3)nc3c2c(=O)[nH]c(=O)n3C)cc1,0.589% (inactive)
7,CC(=O)c1sc(NC(=O)c2ccc(C)cc2)nc1C,54.3% (active)
8,NS(=O)(=O)c1ccc(CCNc2nc(C(F)(F)F)nc3ccccc23)cc1,-0.703% (inactive)
9,COc1cc(C(C)=O)ccc1OC(=O)CN1C(=O)c2ccccc2C1=O,-2.6% (inactive)
10,O=C(CCCn1c(SCC(=O)c2ccc(F)cc2)nc2ccccc2c1=O)NCc1ccco1,-0.158% (inactive)
11,Cc1cn(C2OC[C@@H](O)[C@@H]2CO)c(=O)[nH]c1=O (some centres undefined),-1.7% (inactive)
12,O=S1(=O)N=C(N(CCO)/N=C/c2ccccc2F)c2ccccc21,-7.2% (inactive)
13,O=C(NC(=S)Nc1ccc(S(=O)(=O)Nc2ncccn2)cc1)c1cccc(Br)c1,5.33% (inactive)
14,CC(C)C(O)C1CCN(Cc2nc(Cc3ccccc3Cl)no2)CC1 (centres undefined),-3.2% (inactive)
15,COc1ccccc1CNS(=O)(=O)c1ccc2c(c1)NC(=O)CS2,30.5% (inactive)
16,C=CCC1(CC=C)CCCN1C(=O)c1cc(COc2ccc(-n3cncn3)cc2)on1,7.87% (inactive)
17,O=C(c1ccco1)N1CCN(C(=O)c2cc(-c3ccccc3F)no2)CC1,24.9% (active)
18,CN1CCN(S(=O)(=O)c2cccc(C(=O)Nc3cccc(S(N)(=O)=O)c3)c2)CC1,5.45% (inactive)
19,Fc1ccc2nc(N3CCCCC3)sc2c1,29.6% (active)
20,COCn1c(C(O)c2ccccc2)cc2ccccc21 (centres undefined),5.67% (inactive)
21,O=C(Nc1nnc(-c2ccc(Cl)cc2)o1)c1ccccc1Br,14.7% (inactive)
22,Cc1cccc2[nH]c(CN(C)C(=O)C3CCC(=O)N(CCc4ccccc4)C3)nc12 (centres undefined),-2.09% (inactive)
